The values that follow come from PubChem BioAssay (NCI).

Where “and” joins values, the source holds several entries; their conditions need not be identical. Identical values can stand only once. About 83,000 compounds went through this panel and 20% of them were active in at least one assay; those are over-represented in the sample as a whole.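 Percent growth is the endpoint: 0 to 100 indicates growth inhibition (40 means 60% inhibition), 0 means no net growth, and negative values indicate cell death.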 Calls of active or inactive are those of the source. How the source made its calls: active means growth percent below 10; inactive means the rest.

Some test systems named below: HCT-15 colon; HT29 colon; SNB-75 CNS; SNB-19 CNS; U251 CNS; PC-3 prostate; SK-MEL-5 melanoma; UACC-62 melanoma; LOX IMVI melanoma; SK-MEL-28 melanoma; SK-MEL-2 melanoma; EKVX NSCLC; SN12C renal; UO-31 renal; TK-10 renal; ACHN renal; CAKI-1 renal; A498 renal; CCRF-CEM leukemia; MOLT-4 leukemia.
Holding throughout (assay): NCI-60 one-dose screen, 48 h (100 = growth as untreated, 0 = no growth, -100 = all killed)
Common to all, as to conditions: 10 µM unless noted

Take `Cc1c(C(C)(C)O)cn2ncnc(Oc3ccc(NC(=O)Nc4ccc(Cl)c(C(F)(F)F)c4)cc3)c12`: the growth in the experiment with HCT-15 colon was 36.8% (inactive); in the experiment on HT29 colon, 34.6% (inactive); in the experiment with SNB-75 CNS, 33.8% (inactive); in the experiment on SNB-19 CNS, 30.8% (inactive); in the experiment on U251 CNS, 31.8% (inactive); in the experiment with PC-3 prostate, 21.5% (inactive). Moreover, the growth was 56.2% (inactive) in the experiment on SK-MEL-5 melanoma; 55.5% (inactive) with UACC-62 melanoma; -9.63% (active) with LOX IMVI melanoma; 53.1% (inactive) in the experiment on SK-MEL-28 melanoma; 75.9% (inactive) with SK-MEL-2 melanoma; 30.8% (inactive) with EKVX NSCLC. Moreover, the growth in the experiment with SN12C renal is 44.3% (inactive); in the experiment with UO-31 renal it was 50.9% (inactive); in the experiment with TK-10 renal it was 45.9% (inactive); in the experiment on ACHN renal, 21% (inactive); in the experiment on CAKI-1 renal, 29.2% (inactive); in the experiment with A498 renal it was 11.6% (inactive). The growth is 34.1% (inactive) in the experiment with CCRF-CEM leukemia and 18.2% (inactive) in the experiment with MOLT-4 leukemia.

Consider `Nc1ccc(S(=O)(=O)c2ccc(N)cc2)cc1`, for which the growth in the experiment on HCT-15 colon was 114% (inactive) and 106% (inactive); in the experiment with HT29 colon, 106% (inactive) and 98.1% (inactive); in the experiment on SNB-75 CNS, 87.8% (inactive); in the experiment with SNB-19 CNS, 100% (inactive) and 104% (inactive); in the experiment on U251 CNS, 94.6% (inactive) and 106% (inactive); with PC-3 prostate it was 85.2% (inactive) and 94.1% (inactive). Besides, the growth in the experiment with SK-MEL-5 melanoma was 92.8% (inactive) and 108% (inactive); in the experiment with UACC-62 melanoma, 98.7% (inactive) and 104% (inactive); with LOX IMVI melanoma it was 94.6% (inactive) and 102% (inactive); with SK-MEL-28 melanoma, 114% (inactive) and 102% (inactive); in the experiment on SK-MEL-2 melanoma, 122% (inactive) and 113% (inactive); with EKVX NSCLC it was 94.7% (inactive). Further, the growth with SN12C renal is 101% (inactive); with UO-31 renal, 89.8% (inactive) and 75.5% (inactive); with TK-10 renal it was 100% (inactive); with ACHN renal, 96.9% (inactive) and 110% (inactive); in the experiment with CAKI-1 renal, 86.6% (inactive); in the experiment on A498 renal, 103% (inactive) and 106% (inactive). In addition, the growth in the experiment on CCRF-CEM leukemia is 94.8% (inactive) and -23.9% (active); with MOLT-4 leukemia, 109% (inactive) and 108% (inactive).

For `CCNC(=S)n1nc(SC)c(C(=O)OCC)c1N`, the growth was 96.3% (inactive) in the experiment on HCT-15 colon; 102% (inactive) with HT29 colon; 89.5% (inactive) in the experiment with SNB-75 CNS; 93.6% (inactive) with SNB-19 CNS; 109% (inactive) in the experiment on U251 CNS; 102% (inactive) in the experiment with PC-3 prostate. Also, the growth with SK-MEL-5 melanoma is 96.1% (inactive); in the experiment with UACC-62 melanoma, 81.6% (inactive); with LOX IMVI melanoma, 95.4% (inactive); with SK-MEL-28 melanoma it was 102% (inactive); in the experiment with SK-MEL-2 melanoma it was 105% (inactive); with EKVX NSCLC, 101% (inactive). Further, the growth in the experiment on SN12C renal is 97.6% (inactive); in the experiment on UO-31 renal it was 77.8% (inactive); in the experiment with TK-10 renal, 106% (inactive); in the experiment with ACHN renal it was 96.7% (inactive); in the experiment with CAKI-1 renal it was 86.7% (inactive); in the experiment with A498 renal, 97.5% (inactive). The growth in the experiment with CCRF-CEM leukemia is 106% (inactive); in the experiment on MOLT-4 leukemia, 81.3% (inactive).

As to `CCCCC(NC(=O)CN1C(=O)/C(=C/C(C)=C/c2ccccc2)SC1=S)C(=O)O` (stereo not given), the growth in the experiment with HCT-15 colon is 108% (inactive); in the experiment with HT29 colon it was 120% (inactive); in the experiment on SNB-75 CNS it was 98.7% (inactive); in the experiment with SNB-19 CNS, 95.7% (inactive); in the experiment on U251 CNS it was 110% (inactive); in the experiment on PC-3 prostate it was 107% (inactive). Also, the growth is 101% (inactive) in the experiment with SK-MEL-5 melanoma; 92.7% (inactive) in the experiment with UACC-62 melanoma; 94.7% (inactive) with LOX IMVI melanoma; 104% (inactive) in the experiment on SK-MEL-28 melanoma; 113% (inactive) in the experiment on SK-MEL-2 melanoma; 98.6% (inactive) with EKVX NSCLC. The growth was 95.5% (inactive) with SN12C renal; 82.9% (inactive) in the experiment with UO-31 renal; 104% (inactive) in the experiment on TK-10 renal; 97.2% (inactive) in the experiment with ACHN renal; 89.2% (inactive) in the experiment on CAKI-1 renal; 68% (inactive) in the experiment on A498 renal. The growth in the experiment with CCRF-CEM leukemia is 105% (inactive); in the experiment on MOLT-4 leukemia, 118% (inactive).

On to `Cc1cccc(-c2nnc(SCC(=O)Nc3ncc(Cc4ccccc4)s3)n2N2C(=O)CSC2=S)c1`, for which the growth in the experiment with HCT-15 colon was 78.5% (inactive); in the experiment on HT29 colon, 81.2% (inactive); in the experiment with SNB-75 CNS, -7.46% (active); in the experiment on SNB-19 CNS, 54.1% (inactive); with U251 CNS it was 34.6% (inactive); with PC-3 prostate, 57.3% (inactive). The growth with SK-MEL-5 melanoma is 75.9% (inactive); in the experiment on UACC-62 melanoma it was 20.1% (inactive); with LOX IMVI melanoma, 23.5% (inactive); in the experiment on SK-MEL-28 melanoma, 51.3% (inactive); in the experiment on SK-MEL-2 melanoma, 75.6% (inactive); in the experiment with EKVX NSCLC, 73.4% (inactive). In addition, the growth in the experiment with SN12C renal is 19.1% (inactive); in the experiment with UO-31 renal, 72.3% (inactive); in the experiment on TK-10 renal, 47.3% (inactive); in the experiment on ACHN renal it was 43.8% (inactive); in the experiment on CAKI-1 renal, 23.3% (inactive); in the experiment on A498 renal, 64.8% (inactive). The growth in the experiment on CCRF-CEM leukemia is 76.5% (inactive); in the experiment with MOLT-4 leukemia it was 87.5% (inactive).

`O=C([C@H]1C[C@H]1c1ccc(S(F)(F)(F)(F)F)cc1)N1CCN(c2cc(Cl)ccc2C(F)(F)F)CC1`: the growth with HCT-15 colon was 88.1% (inactive); in the experiment with HT29 colon it was 67.5% (inactive); in the experiment with SNB-75 CNS it was 101% (inactive); in the experiment with SNB-19 CNS it was 97.1% (inactive); with U251 CNS it was 94.2% (inactive); in the experiment on PC-3 prostate it was 74.2% (inactive). Also, the growth with SK-MEL-5 melanoma is 89.9% (inactive); in the experiment on UACC-62 melanoma, 67.4% (inactive); with LOX IMVI melanoma it was 102% (inactive); with SK-MEL-28 melanoma, 97.1% (inactive); in the experiment on SK-MEL-2 melanoma it was 91.7% (inactive); in the experiment with EKVX NSCLC it was 91.9% (inactive). The growth with SN12C renal is 101% (inactive); in the experiment on UO-31 renal, 67.8% (inactive); in the experiment on TK-10 renal it was 93.6% (inactive); in the experiment with ACHN renal, 93.4% (inactive); in the experiment on CAKI-1 renal it was 67.3% (inactive); with A498 renal it was 94.4% (inactive). For the same compound, the values for the growth in the experiment with CCRF-CEM leukemia and with MOLT-4 leukemia were 96.4% (inactive) and 76.9% (inactive), respectively.
